# Assay outcomes from PubChem.
# Shown are actives, neighbours in structure and some others; about 4% of the full set was active somewhere.
# HIF-2a inh: blocks HIF-2a reporter activity; 786-0 RCC cells HIF-2a reporter, luciferase luminescence, overnight; inhibition, % at 18.8 µM; 360,000 compounds, 0.72% hits; AID 624352;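 active = inhibition of the luminescence signal of 40% or more relative to plate controls, in a single-dose primary screen at 18.75 µM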
# Peg3 prom inh: inhibitors of Peg3 promoter; HeLa PEG-Prom luciferase reporter, luminescence, overnight; inhibition, % at 20 µM; 360,000 compounds, 1.7% hits; AID 588405;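 active = inhibition of at least 50% at 20 µM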
# CF NFkB block: cystic fibrosis NF-kB activation inhibition | KKLEB NF-kB-GFP reporter, PAF-induced, GFP fluorescence overnight | inhibition, % at 5 µM | 360,000 compounds, 0.86% hits | AID 588850;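 active = at least 50% inhibition at 5 µM, scaled per plate between neutral and stimulator controls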;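 note: PAF is a Pseudomonas aeruginosa culture filtrate used as stimulus; plate controls were PAF-stimulated DMSO wells for no effect and unstimulated DMSO wells for full effect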
# KKLEB tox: counter-screen for CF NF-kB inhibitors: cytotoxicity; 360,000 compounds, 0.36% hits; AID 602141; KKLEB CF airway cells viability, ATPlite luminescence, overnight; hits give low values; cells stimulated with P. aeruginosa culture filtrate; activity change (cytotoxicity), % at 5 µM;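 active = corrected activity change at or below -50% at 5 µM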
# TWEAK Fn14 block: TWEAK-Fn14 signaling inhibition; TWEAK-stimulated Fn14 reporter cells, luciferase luminescence, 8 h; 360,000 compounds, 2% hits; inhibition, % at 10 µM; AID 1159606; in the data active = inhibition above about 50%
# TROY NFkB inh: inhibitors of TROY-dependent NF-kB signaling. Q293 LMP1-TROYcd NF-kB luciferase reporter, 4 h. inhibition, % at 10 µM. 360,000 compounds, 0.98% hits. AID 1347056;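 active = compounds whose plate-normalised and pattern-corrected inhibition of the luciferase reporter signal at the single screening dose is 50% or more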
# Mdm2 MdmX conf: confirmation of inhibitors of human Mdm2/MdmX interaction, set 2 | 740 compounds, 99% hits | AID 504601 | SaOS-2 split-luciferase Mdm2/MdmX complementation, luminescence | shares compounds with HIF-2a inh | inhibition, % at 8 µM;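 active = mean inhibition of the luminescence signal across two replicates at or above 26 percent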
# HIF-2a inh conf: confirmation of HIF-2a inhibitors; shares compounds with HIF-2a inh; inhibition, % at 18.8 µM; 1,800 compounds, 56% hits; 786-0 RCC cells, HIF-2a luciferase reporter luminescence, overnight; AID 651580;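 active = mean inhibition across four replicates of at least 40 percent at the single tested concentration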
# HIF-1a cs: counter-screen for HIF-2a inhibitors: HIF-1a inhibition in MiaPaCa-2 cells | shares compounds with HIF-2a inh | MiaPaCa-2 HIF-1a luciferase reporter, desferoxamine, overnight | inhibition, % at 18.8 µM | 1,800 compounds, 72% hits | AID 651589;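 active = mean inhibition of the reporter signal across four replicates at the single tested dose of 50% or more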
# * marks the source's active call; other numbers are inactive results; . = not tested or not shown.
SMILES,HIF-2a inh,Peg3 prom inh,CF NFkB block,KKLEB tox,TWEAK Fn14 block,TROY NFkB inh,HIF-2a inh conf,HIF-1a cs,others
Cc1ccc(N2C(=O)NC(=O)/C(=C\c3cccn3C(C)(C)C)C2=O)cc1,-3,7,-12,9,-5,16,.,.,
CN1C[C@H](CO)C[C@@H]2c3cccc4[nH]cc(c34)C[C@H]21,1,15,8,-5,-1,-14,.,.,
O=C(Nc1ccc(OC(=O)N2CCCCC2)cc1)N1CCOCC1,72*,16,15,7,94*,85*,76*,51*,
Nc1ccc(Cl)cc1C(=O)c1ccccc1Cl,4,24,26,0,27,37,.,.,
COc1ccc(/C=C/C(=O)c2c(O)n(CCC3=CCCCC3)c(=O)[nH]c2=O)cc1,53*,7,-18,2,46,16,33,65*,
CCCCn1c(O)c(C(CC)=NCCCN(C)C)c(=O)[nH]c1=O,18,-8,10,5,-9,4,.,.,
O=C(CN1CCOCC1)c1cccc2ccccc12,-1,14,6,-9,15,-9,.,.,
Cc1sc2ncn(CC(=O)NCCCC(=O)N3CCC4(CC3)OCCO4)c(=O)c2c1C,7,18,14,4,-13,13,.,.,
O=c1[nH]c(=S)n(-c2ccc(Br)cc2)c(O)c1C=Nc1ccc(N2CCOCC2)cc1,15,8,-16,-1,48,37,.,.,
O=P1(c2ccccc2)CC=CC1,3,-3,-1,-6,17,2,.,.,
C[C@H]1CC[C@@H]2[C@@H](C)[C@H]3[C@H](C[C@H]4[C@@H]5CC=C6C[C@@H](O[C@@H]7O[C@H](CO)[C@H](O)[C@H](O[C@@H]8O[C@H](CO)[C@@H](O)[C@H](O)[C@H]8O)[C@H]7O[C@@H]7O[C@@H](C)[C@H](O)[C@@H](O)[C@H]7O)CC[C@]6(C)[C@H]5CC[C@]34C)N2C1,87*,32,-2,8,4,-8,31,68*,
Cc1cc([N+](=O)[O-])c2ccccc2[n+]1[O-],48*,108*,-8,-12,4,-31,.,.,Mdm2 MdmX conf=103*
C=C1C(=O)O[C@@H]2C[C@@H](C)[C@@H]3C4OC4C(=O)[C@@]3(C)[C@@H](O)[C@H]12 (stereo not given in full),88*,96*,92*,-46,97*,15,95*,104*,
CC1CCC/C=C/C2CC(O)CC2C(O)/C=C/C(=O)O1 (stereo not given),46*,60*,79*,-60*,76*,-54,34,78*,Mdm2 MdmX conf=103*
COc1ccc(C(CC(=O)N2CCC3(CC2)OCCO3)NS(=O)(=O)c2ccc(OC)cc2)cc1 (stereo not given),12,-2,-2,2,5,9,.,.,
COc1ccc(C(c2nnnn2-c2ccc(OC)cc2)N2CCC3(CC2)C(=O)NCN3c2ccccc2)cc1 (stereo not given),6,31,-9,0,4,11,.,.,
COc1cc(/C=C/[N+](=O)[O-])ccc1OC(=O)c1cccnc1,42*,88*,34,1,47,66*,54*,45,
CC1([N+](=O)[O-])COP(=O)(Nc2cccc(Br)c2)OC1 (stereo not given),-5,4,48,-7,28,11,.,.,
C[C@H]1CCC/C=C/C2C[C@H](O)CC2[C@H](O)/C=C/C(=O)O1 (stereo not given in full),68*,55*,81*,-7,57*,-63,.,.,Mdm2 MdmX conf=103*
CC12CC[C@H]3[C@@H](CCC4(O)C[C@H](O)CCC34/C=N/NC(=O)Cc3ccccc3)C1(O)CCC2C1=CC(=O)OC1 (stereo not given in full),2,19,9,5,-12,7,.,.,
Cc1cccc2nc(-c3ccccc3)c(-c3ccc(CN4CCC(n5c(=O)[nH]c6ccccc65)CC4)cc3)nc12,-20,.,.,.,24,19,.,.,
C=C1C(=O)O[C@H]2C[C@@H](C)[C@@H]3C=CC(=O)[C@@]3(C)C[C@H]12,.,.,.,.,.,.,.,.,Mdm2 MdmX conf=103*
C=C1C(=O)[C@@]23C[C@H]4[C@@H]5[C@@]6(C)CCC[C@@]57[C@@H]2[C@@H](O)[C@@H]1C[C@H]3[C@H]7N4C6,69*,93*,74*,2,50,16,.,.,Mdm2 MdmX conf=101*
COc1cc([N+](=O)[O-])c2ncccc2c1[N+](=O)[O-],43*,48,28,-2,33,8,1,78*,
CN(C)C(=O)O/N=C(\N)COc1ccc(C(C)(C)C)cc1,60*,107*,5,-6,-55,-30,-76,-45,Mdm2 MdmX conf=103*
C=C1C(=O)OC2CC(C)C3C=CC(=O)C3(C)C(O)C12 (stereo not given),86*,106*,96*,-62*,102*,26,94*,100*,
C[C@H]1[C@@H](OS(=O)(=O)O)C[C@@H]2C[C@H]([C@@H](O)c3cc(=O)[nH]c(=O)[nH]3)NC3=NC[C@H]1N32,54*,97*,76*,-10,60*,25,23,105*,
